# Screens (PubChem)
# DT40 TDP1 CPT – DT40-hTDP1 cell growth loss with CPT. AID 686979. chicken DT40 Tdp1-/-;hTDP1 cells + 20 nM CPT, ATP luminescence, 48 h. 420,000 tested, 12% active. Potency, µM (doses to about 46.2 µM), inactives show at the highest dose activity change, negative = growth inhibition, actives largely listed as inhibitors; also: potency is read from the fitted curve at half-maximal effect; % is scaled to controls: 0 for no effect and ±100 for the full control effect; nearly all actives have a fitted effect of over 55% in size
#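 Chicken DT40 Tdp1-/- cells complemented with human TDP1, 400 cells/well, exposed to compounds plus 20 nM camptothecin for at least 48 h at 37 C; viability read as ATP content by CellTiter-Glo luminescence.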
# IL-1B inflam inh – inflammasome signaling inhibition, IL-1 beta readout; THP-1 LPS/ATP IL-1B secretion, AlphaLISA, 16 h; stronger effect = lower value; activity change, % at 57.5 µM; 360,000 tested, 4.7% active; in the data active = activity change below about -50%; inconclusive = mostly about -30% to -49%; also: % is scaled to controls: 0 for no effect and ±100 for the full control effect
#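 Secreted IL-1B measured by AlphaLISA bead assay after 16 h compound exposure of THP-1 cells; compounds (final up to 57.5 uM) added 1 h before LPS (250 ng/mL) and ATP (1.25 mM) stimulation; lower signal means less secretion.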
# SW480 rereplic – inducers of DNA re-replication in SW480 colon cancer cells; SW480 DNA re-replication, Hoechst DNA content imaging, 48 h; Potency, µM (titrated, usually from 46.1 µM), for the others: at the highest dose re-replication activation, actives largely listed as activators; 340,000 tested, 1.8% active; also: potency is read from the fitted curve at half-maximal effect; % of control where 0% means no effect; nearly all actives have a fitted effect of over 55% in size
#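 Image-based DNA-content assay: after two days of treatment, nuclei were labelled with the DNA dye Hoechst and imaged, and hits were compounds raising the count of nuclei showing high fluorescence intensity.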
# TDP1 cell noCPT – qHTS for Inhibitors of human tyrosyl-DNA phosphodiesterase 1 (TDP1): qHTS in cells in absence of CPT | DT40 Tdp1-/- hTDP1 cells, no CPT, ATP luminescence, 48 h | Potency, µM (top dose mostly 46.2 µM), for inactives: at the highest dose activity change, negative = growth inhibition, usual class: inhibitors | 420,000 tested, 15% active; also: potency is read from the fitted curve at half-maximal effect; % is scaled to controls: 0 for no effect and ±100 for the full control effect; nearly all actives have a fitted effect of over 55% in size
#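 Growth kinetics read by CellTiter-Glo luminescence after ≥48 hr at 37 °C. Cells: DT40 Tdp1-/- stably carrying human TDP1, 400 per well, compound exposure in the absence of CPT (DMSO vehicle).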
# Chronic BCR inh – blocks chronic active B-cell receptor signaling; Potency, µM (highest dose often 46.1 µM), for inactives: at the top dose activity change, negative = inhibition, hits mostly inhibitors; ABC-DLBCL IkBa-CBG/CBR reporter, luminescence ratio, 4 h; 340,000 tested, 0.05% active; active = well fitted inhibition curve with a large enough effect in the signal ratio, with a control signal flat, not every such curve was filed as active; inconclusive = small, poorly fitted or top-dose-only effect, or effect the other way, or a change in a side signal; the % refers to the signal ratio;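 also: potency is read from the fitted curve at half-maximal effect; plate controls were basal doxycycline-induced cells for no effect and cells given 10 µM MG132 for full effect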
#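 Cell line TMD8 (human ABC DLBCL), stably expressing tet-inducible CBG68-IkBa fusion and CBR; IMDM/0.5% FBS; cpd up to 46 uM; dox induction, 4 h, 37C/5% CO2; dual luminescence; green/red ratio; MG132 control.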
# MCF10A rereplic – DNA re-replication induction in MCF 10a cells; Potency, µM (series often up to 46.1 µM), without a hit: at the highest dose activity, positive = re-replication, most hits filed as activators; 350,000 tested, 2.9% active; MCF 10A DNA re-replication, Hoechst nuclear intensity, 48 h; also: potency is read from the fitted curve at half-maximal effect; % of control where 0% means no effect; nearly all actives have a fitted effect of over 50% in size
# An asterisk follows results filed as active; ? = inconclusive; · = no result given; [ ] = remark or other dose. Most compounds without a hit are left out; they make up all but 19% or so of the library. Unless noted, calls follow the shape of the dose curve; as a rule, active = well fitted curve in the direction sought with a large enough effect; inconclusive = small, poorly fitted or top-dose-only effect, or another doubt; inactive = no such curve, though single readings can be large; an effect the other way counts as inactive or inconclusive.
SMILES,DT40 TDP1 CPT,IL-1B inflam inh,SW480 rereplic,TDP1 cell noCPT,Chronic BCR inh,MCF10A rereplic
COc1ccc(NC(=S)N/N=C/c2cccn2Cc2ccccc2F)cc1,14%,40,-2%,?,0%,?
CCOc1ccc(NC(=O)NCCN2CCN(c3cc(Cl)ccc3C)CC2)cc1,21µM*,·,·,?,·,·
COc1ccccc1OCCn1cc(C(=O)c2cccs2)c2ccccc21,?,·,·,10µM*,·,·
CC1(c2ccccc2)NC(=O)N(CC(=O)N2CCN(S(=O)(=O)c3cccc(C(F)(F)F)c3)CC2)C1=O (configuration not stated),-24%,6,-17%,-5%,·,6%
Cc1nc(-c2cccc(S(=O)(=O)N3CC(C)CC(C)C3)c2)cs1 (configuration not stated),?,9,8%,13µM*,0%,18%
COc1cc(NC(=O)c2cccs2)c(OC)cc1NC(=O)CCC(=O)Nc1ccc2ncccc2c1,?,-15,?,?,10%,21µM*
OC(COCCOc1ccc(Br)cc1)CN1CCN(Cc2ccccc2)CC1 (configuration not stated),?,?,-1%,23µM*,-11%,9%
COc1c(C)cc(C(=O)C2CCCN(Cc3cccc4nccnc34)C2)cc1C (configuration not stated),?,-3,-18%,16µM*,?,12%
CCOC(=O)c1c(-c2ccccc2)csc1NC(=O)c1cc(-c2cccc(OC)c2)on1,?,·,·,9%,·,·
C/C(=N\NC(=O)c1ccc(-n2cnnn2)cc1)c1ccc(C)cc1,-3%,-20,1%,-6%,2%,?
CCCN1CCN(CCNC(=O)Nc2ccc(OC)cc2OC)CC1,-16%,·,·,-25%,·,·
CCN(CC)c1ccc(/C=C(/C#N)c2nc3ccccc3[nH]2)c(OC(C)C)c1,18µM*,3,27%,12µM*,?,?
Cn1c(N)c(C(=O)CSc2nn(-c3ccc(F)cc3)c(=S)s2)c(=O)n(C)c1=O,21µM*,9,-4%,23µM*,5%,?
CN(C)c1ccc2nc3ccc(=[N+](C)C)cc-3sc2c1,1.2µM*,?,?,0.0073µM*,?,-9%
Cc1noc(C)c1S(=O)(=O)Nc1ccc2c(c1)CC(=O)N([C@H](C)CO)C[C@H](C)[C@@H](CN(C)CC1CC1)O2,-8%,-2,0%,-11%,-3%,12%
CN(C)CCC(=O)N1C/C(=C/c2ccccc2)C(=O)/C(=C\c2ccccc2)C1,1.8µM*,-100*,?,1.8µM*,·,31%
COc1ccc(CNC(=O)c2c3c(nc4ccccc24)C(=O)N(C2CCCCC2)C3)c(OC)c1,-2%,·,·,3%,·,·
CC(=O)Nc1cc2c(cc1[N+](=O)[O-])-c1ccc(F)cc1C2,?,-81*,?,8%,·,12%
COc1ccccc1-c1nnc(NC(=O)c2ccc3c(c2)OCO3)s1,2.3µM*,0,5.8µM*,2.1µM*,?,?
Nc1nc(N)c(-c2cccc(C(F)(F)F)c2)c(Cc2cccc(C(F)(F)F)c2)n1,2.9µM*,-81*,?,1.3µM*,·,?
CC1Cc2ccccc2N1C(=O)CN1CCC(n2nnc3cc(C(F)(F)F)ccc32)CC1 (configuration not stated),?,-58*,10%,23µM*,3%,-4%
CCCCC(=O)N(C)c1c(C)nc2ccc(C(=O)Nc3cccc(NS(C)(=O)=O)c3)cn12,-1%,16,·,-10%,·,·
CC(=O)N1CCN(C(=O)c2ccc(Oc3ccccc3)cc2)CC1,3%,23,-22%,-2%,?,-12%
CN(C)Cc1ccccc1-c1cncnc1NCc1cccs1,1%,·,·,-11%,·,·
CC1(C(=O)Nc2ccccc2)CCN1C(=O)C1(c2ccc(Cl)cc2)CC1 (configuration not stated),?,14,·,3.7µM*,·,·
SMILES,DT40 TDP1 CPT,IL-1B inflam inh,SW480 rereplic,TDP1 cell noCPT,Chronic BCR inh,MCF10A rereplic
O=C(c1cc(S(=O)(=O)NCc2ccco2)ccc1Br)N1CCOCC1,-1%,50,9%,17%,2%,-1%
Cc1ccc(-c2csc(N3CCC(C(N)=O)CC3)n2)cc1,·,·,-5%,·,-2%,11%
Cc1cccc(C)c1Nc1sc(C(=O)c2ccccc2)c(N)c1C(=O)Nc1ccc(F)cc1,?,·,·,21µM*,?,·
COc1ccc(NC(=O)/C(Cl)=C(/Cl)S(=O)(=O)Cc2ccc(C)cc2)cn1,0.52µM*,-119*,2.6µM*,0.82µM*,?,?
CCCCCCC(=O)NNC(=O)c1c(O)c2ccccc2n(CCC)c1=O,?,27,1%,?,0%,?
Cc1ccc(Nc2cc(C(=O)NC3CCCC3)c3ccccc3n2)cc1C,13µM*,·,·,15µM*,?,·
CN(c1nnc(NC(=O)Nc2ccc(Br)cc2)s1)C1CCCCC1,?,·,·,15µM*,·,·
CCc1cccc(NC(=O)C2CCCN2S(=O)(=O)c2ccc3c(c2)CC(C)N3C(C)=O)c1 (configuration not stated),?,18,2%,12µM*,?,16%
Cc1cc(C)c2c(N)c(C(=O)N/N=C/c3cccs3)sc2n1,-9%,·,?,?,?,18µM*
CC1(C)CC(=O)C=C(N2CCN(C3=CC(=O)CC(C)(C)C3)CC2)C1,·,·,·,·,-6%,·
CCOC(=O)C1CCN(C(=O)CSc2ccccc2)CC1,-5%,30,-2%,-9%,17%,1%
COc1ccc(OC)c(-c2cc(C(=O)Nc3ccc(C)c(C)c3)no2)c1,?,·,·,18µM*,·,·
CCCS(=O)(=O)NCc1c(C)ncc2c1CCN(C(=O)c1cccc(C(F)(F)F)c1)C2,4%[9.04 µM],·,·,-9%,·,·
COc1cc(C(=O)Nc2nc(OC)c(-c3ccccc3)c(OC)n2)cc(OC)c1OC,?,-6,1%,18µM*,?,16%
O=C(NCCc1ccccn1)C1CC12CCN(C(=O)c1ccccc1Cl)CC2 (configuration not stated),3%,·,·,6%,·,·
O=C(CSC1=NC2(CCCCCC2)N=C1c1ccccc1)Nc1ccc2c(c1)OCCO2,?,-75*,14%,?,-1%,1%
C=CCNC(=O)c1ccccc1NC(=O)c1ccc(Cl)c(S(=O)(=O)Nc2cc(C)ccc2C)c1,18µM*,26,-3%,?,-5%,-2%
CC1CCCN(S(=O)(=O)c2ccc3[nH]c4c(c3c2)CCCC4)C1 (configuration not stated),21µM*,23,15%,?,-6%,?
O=C(NC(NNc1ccc([N+](=O)[O-])cc1)(C(F)(F)F)C(F)(F)F)c1ccc(F)cc1,23µM*,2,11%,18µM*,?,?
